# Laboratory results taken from the supplement of paper PMC6607015.
# Counter-ions that a name gives are not always drawn.
# Tests used:
# Conditions in all cases: compound concentration in added solution (µM; 5 µl added to 20 µl cells): 10; 18 h
# [1] = test system: A431; test: LBPA endosome anti-LBPA integrated intensity (sum per cell), Z-score; higher = more LBPA staining
# Outline: (§1)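 Z-scores normalised in AcuityXpress are given for per-cell integrated LBPA or filipin intensity, measured whole-cell or within LBPA endosomes by MetaXpress segmentation. Cells (HeLa MZ or A431, 3,500 per well in 20 µl) were seeded onto 5 µl of 10 µM compound solution in duplicate 384-well imaging plates and fixed in 4% PFA after 18 h.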
# [2] = test system: HeLa MZ; test: as above
# Outline: as §1
# [3] = test system: A431; test: whole-cell filipin (free cholesterol) integrated intensity, Z-score; higher = more cholesterol staining
# Outline: as §1
# [4] = test system: HeLa MZ; test: as above
# Outline: as §1
# [5] = test system: A431; test: filipin (cholesterol) integrated intensity within LBPA endosomes, Z-score; higher = more cholesterol in LBPA endosomes
# Outline: as §1
# [6] = test system: HeLa MZ; test: as above
# Outline: as §1
structure (smiles),measurement,setting,value
Cc1cc(=O)n(-c2ccccc2)n1C [Antipyrine],LBPA endosome anti-LBPA integrated intensity (z-score),[1],-0.333
same,LBPA endosome anti-LBPA integrated intensity (z-score),[2],-0.475
same,whole-cell filipin (z-score),[3],-0.316
same,whole-cell filipin (z-score),[4],-0.0627
same,filipin (z-score),[5],-0.425
same,filipin (z-score),[6],-0.342
COCCCOc1ccnc(C[S+]([O-])c2nc3ccccc3[nH]2)c1C (stereo not drawn) [Rabeprazole Sodium salt],LBPA endosome anti-LBPA integrated intensity (z-score),[1],-0.587
same,LBPA endosome anti-LBPA integrated intensity (z-score),[2],-0.545
same,whole-cell filipin (z-score),[3],0.0453
same,whole-cell filipin (z-score),[4],1.99
same,filipin (z-score),[5],-0.44
same,filipin (z-score),[6],-0.189
CCCNCC(O)COc1ccccc1C(=O)CCc1ccccc1 (stereo not drawn) [Propafenone hydrochloride],LBPA endosome anti-LBPA integrated intensity (z-score),[1],3.53
same,LBPA endosome anti-LBPA integrated intensity (z-score),[2],1.93
same,whole-cell filipin (z-score),[3],2.04
same,whole-cell filipin (z-score),[4],1.83
same,filipin (z-score),[5],2.65
same,filipin (z-score),[6],2.28
CC[C@H](C)C(=O)O[C@H]1C[C@@H](C)C=C2C=C[C@H](C)[C@H](CC[C@@H]3C[C@@H](O)CC(=O)O3)[C@H]21 [Lovastatin],LBPA endosome anti-LBPA integrated intensity (z-score),[1],-0.976
same,LBPA endosome anti-LBPA integrated intensity (z-score),[2],-1.31
same,whole-cell filipin (z-score),[3],-0.714
same,whole-cell filipin (z-score),[4],-0.104
same,filipin (z-score),[5],-0.696
same,filipin (z-score),[6],0.121
N[C@@H](Cc1cc(I)c(Oc2ccc(O)c(I)c2)c(I)c1)C(=O)O [Liothyronine],LBPA endosome anti-LBPA integrated intensity (z-score),[1],-0.519
same,LBPA endosome anti-LBPA integrated intensity (z-score),[2],0.00578
same,whole-cell filipin (z-score),[3],-0.411
same,whole-cell filipin (z-score),[4],-0.281
same,filipin (z-score),[5],-0.479
same,filipin (z-score),[6],-0.592
CCN(CC)CCNC(=O)c1cc(Cl)c(N)cc1OC [Metoclopramide monohydrochloride],LBPA endosome anti-LBPA integrated intensity (z-score),[1],-0.305
same,LBPA endosome anti-LBPA integrated intensity (z-score),[2],1.1
same,whole-cell filipin (z-score),[3],-0.595
same,whole-cell filipin (z-score),[4],-0.234
same,filipin (z-score),[5],-0.404
same,filipin (z-score),[6],0.279
CCCC(CCC)C(=O)O [Valproic acid],LBPA endosome anti-LBPA integrated intensity (z-score),[1],-0.476
same,LBPA endosome anti-LBPA integrated intensity (z-score),[2],1.11
same,whole-cell filipin (z-score),[3],0.263
same,whole-cell filipin (z-score),[4],2.69
same,filipin (z-score),[5],-0.401
same,filipin (z-score),[6],-0.484
C[C@]12CC[C@@H]3c4ccc(OS(=O)(=O)O)cc4CC[C@H]3[C@@H]1CCC2=O [Estropipate],LBPA endosome anti-LBPA integrated intensity (z-score),[1],-0.486
same,LBPA endosome anti-LBPA integrated intensity (z-score),[2],-0.706
same,whole-cell filipin (z-score),[3],-0.265
same,whole-cell filipin (z-score),[4],-0.499
same,filipin (z-score),[5],-0.418
same,filipin (z-score),[6],-0.5
O=P(O)(O)C(Cl)(Cl)P(=O)(O)O [Clodronate],LBPA endosome anti-LBPA integrated intensity (z-score),[1],-0.576
same,LBPA endosome anti-LBPA integrated intensity (z-score),[2],-0.865
same,whole-cell filipin (z-score),[3],-0.177
same,whole-cell filipin (z-score),[4],-0.446
same,filipin (z-score),[5],-0.541
same,filipin (z-score),[6],-0.434
Nc1cc(-c2ccncc2)c[nH]c1=O [Amrinone],LBPA endosome anti-LBPA integrated intensity (z-score),[1],-0.468
same,LBPA endosome anti-LBPA integrated intensity (z-score),[2],-0.737
same,whole-cell filipin (z-score),[3],-0.578
same,whole-cell filipin (z-score),[4],-0.805
same,filipin (z-score),[5],-0.461
same,filipin (z-score),[6],-0.541
C[C@@H]1CCC[C@H](C)N1NC(=O)c1ccc(Cl)c(S(N)(=O)=O)c1 [Clopamide],LBPA endosome anti-LBPA integrated intensity (z-score),[1],-0.569
same,LBPA endosome anti-LBPA integrated intensity (z-score),[2],-1.24
same,whole-cell filipin (z-score),[3],-0.626
same,whole-cell filipin (z-score),[4],-0.712
same,filipin (z-score),[5],-0.503
same,filipin (z-score),[6],-0.648
CCCCC(CC)CN1CN(CC(CC)CCCC)CC(C)(N)C1 (stereo not drawn) [Hexetidine],LBPA endosome anti-LBPA integrated intensity (z-score),[1],0.287
same,LBPA endosome anti-LBPA integrated intensity (z-score),[2],-1.15
same,whole-cell filipin (z-score),[3],1.01
same,whole-cell filipin (z-score),[4],-0.0808
same,filipin (z-score),[5],0.351
same,filipin (z-score),[6],-0.116
C[C@]12CCC(=O)C=C1CC[C@@H]1[C@@H]2C(=O)C[C@@]2(C)[C@H]1CC[C@]2(O)C(=O)CO [Cortisone],LBPA endosome anti-LBPA integrated intensity (z-score),[1],-0.412
same,LBPA endosome anti-LBPA integrated intensity (z-score),[2],0.126
same,whole-cell filipin (z-score),[3],-0.734
same,whole-cell filipin (z-score),[4],-0.61
same,filipin (z-score),[5],-0.464
same,filipin (z-score),[6],-0.486
CC1(C)[C@@H](OC(=O)CCC(=O)O)CC[C@]2(C)[C@H]3C(=O)C=C4[C@@H]5C[C@@](C)(C(=O)O)CC[C@]5(C)CC[C@@]4(C)[C@]3(C)CC[C@@H]12 [Carbenoxolone disodium salt],LBPA endosome anti-LBPA integrated intensity (z-score),[1],-0.362
same,LBPA endosome anti-LBPA integrated intensity (z-score),[2],0.399
same,whole-cell filipin (z-score),[3],-0.0877
same,whole-cell filipin (z-score),[4],0.214
same,filipin (z-score),[5],-0.408
same,filipin (z-score),[6],-0.356
CN(C)CCOC(=O)COc1ccc(Cl)cc1 [Meclofenoxate hydrochloride],LBPA endosome anti-LBPA integrated intensity (z-score),[1],-0.454
same,LBPA endosome anti-LBPA integrated intensity (z-score),[2],-0.858
same,whole-cell filipin (z-score),[3],-0.411
same,whole-cell filipin (z-score),[4],-0.563
same,filipin (z-score),[5],-0.417
same,filipin (z-score),[6],-0.533
CCCCN(CCCC)CCC(O)c1cc2c(Cl)cc(Cl)cc2c2cc(C(F)(F)F)ccc12 (stereo not drawn) [Halofantrine hydrochloride],LBPA endosome anti-LBPA integrated intensity (z-score),[1],1.7
same,LBPA endosome anti-LBPA integrated intensity (z-score),[2],-0.119
same,whole-cell filipin (z-score),[3],1.07
same,whole-cell filipin (z-score),[4],-0.0402
same,filipin (z-score),[5],1.04
same,filipin (z-score),[6],0.413
COc1ccc(/C=C/C(=O)Nc2ccccc2C(=O)O)cc1OC [Tranilast],LBPA endosome anti-LBPA integrated intensity (z-score),[1],-0.353
same,LBPA endosome anti-LBPA integrated intensity (z-score),[2],-0.361
same,whole-cell filipin (z-score),[3],-0.609
same,whole-cell filipin (z-score),[4],-0.648
same,filipin (z-score),[5],-0.443
same,filipin (z-score),[6],-0.608
CN(C)CCOC(=O)C(c1ccccc1)C1(O)CCCC1 (stereo not drawn) [Cyclopentolate hydrochloride],LBPA endosome anti-LBPA integrated intensity (z-score),[1],-0.331
same,LBPA endosome anti-LBPA integrated intensity (z-score),[2],0.664
same,whole-cell filipin (z-score),[3],0.119
same,whole-cell filipin (z-score),[4],-0.332
same,filipin (z-score),[5],-0.39
same,filipin (z-score),[6],-0.209
CC(=C(CCO)SSCC1CCCO1)N(C=O)Cc1cnc(C)nc1N (stereo in doubt) [Fursultiamine Hydrochloride],LBPA endosome anti-LBPA integrated intensity (z-score),[1],-0.412
same,LBPA endosome anti-LBPA integrated intensity (z-score),[2],-0.276
same,whole-cell filipin (z-score),[3],-0.00261
same,whole-cell filipin (z-score),[4],0.173
same,filipin (z-score),[5],-0.513
same,filipin (z-score),[6],-0.472
COC1=CC(=O)C[C@@H](C)[C@]12Oc1c(Cl)c(OC)cc(OC)c1C2=O [Griseofulvin],LBPA endosome anti-LBPA integrated intensity (z-score),[1],-0.41
same,LBPA endosome anti-LBPA integrated intensity (z-score),[2],-0.867
same,whole-cell filipin (z-score),[3],-0.73
same,whole-cell filipin (z-score),[4],-1.73
same,filipin (z-score),[5],-0.468
same,filipin (z-score),[6],-0.516
CC[C@H](c1ccc(O)cc1)[C@@H](CC)c1ccc(O)cc1 [Hexestrol],LBPA endosome anti-LBPA integrated intensity (z-score),[1],-0.48
same,LBPA endosome anti-LBPA integrated intensity (z-score),[2],-0.198
same,whole-cell filipin (z-score),[3],-0.492
same,whole-cell filipin (z-score),[4],-0.508
same,filipin (z-score),[5],-0.435
same,filipin (z-score),[6],-0.383
CCN(CCO)CCCC(C)Nc1ccnc2cc(Cl)ccc12 (stereo not drawn) [Hydroxychloroquine sulfate],LBPA endosome anti-LBPA integrated intensity (z-score),[1],0.14
same,LBPA endosome anti-LBPA integrated intensity (z-score),[2],1.98
same,whole-cell filipin (z-score),[3],-0.556
same,whole-cell filipin (z-score),[4],0.249
same,filipin (z-score),[5],-0.241
same,filipin (z-score),[6],0.821
CCN(CC)CCNC(=O)c1ccc(N)cc1 [Procainamide hydrochloride],LBPA endosome anti-LBPA integrated intensity (z-score),[1],-0.492
same,LBPA endosome anti-LBPA integrated intensity (z-score),[2],0.0584
same,whole-cell filipin (z-score),[3],-0.628
same,whole-cell filipin (z-score),[4],0.713
same,filipin (z-score),[5],-0.428
same,filipin (z-score),[6],-0.159
CC1(C)S[C@@H]2[C@H](NC(=O)Cc3ccccc3)C(=O)N2[C@H]1C(=O)O [Benzylpenicillin sodium],LBPA endosome anti-LBPA integrated intensity (z-score),[1],-0.349
same,LBPA endosome anti-LBPA integrated intensity (z-score),[2],1.42
same,whole-cell filipin (z-score),[3],-0.101
same,whole-cell filipin (z-score),[4],2.18
same,filipin (z-score),[5],-0.427
same,filipin (z-score),[6],-0.552
CNc1ncnc2c1ncn2[C@@H]1O[C@H](CO)[C@@H](O)[C@H]1O [N6-methyladenosine],LBPA endosome anti-LBPA integrated intensity (z-score),[1],-0.364
same,LBPA endosome anti-LBPA integrated intensity (z-score),[2],0.218
same,whole-cell filipin (z-score),[3],-0.443
same,whole-cell filipin (z-score),[4],0.122
same,filipin (z-score),[5],-0.45
same,filipin (z-score),[6],-0.43
Clc1ccc(Cn2c(CN3CCCC3)nc3ccccc32)cc1 [Clemizole hydrochloride],LBPA endosome anti-LBPA integrated intensity (z-score),[1],0.145
same,LBPA endosome anti-LBPA integrated intensity (z-score),[2],0.955
same,whole-cell filipin (z-score),[3],0.228
same,whole-cell filipin (z-score),[4],-0.285
same,filipin (z-score),[5],0.0324
same,filipin (z-score),[6],-0.147
CC(C(=O)O)c1ccc(C(=O)c2ccccc2)s1 (stereo not drawn) [Tiaprofenic acid],LBPA endosome anti-LBPA integrated intensity (z-score),[1],-0.52
same,LBPA endosome anti-LBPA integrated intensity (z-score),[2],-0.291
same,whole-cell filipin (z-score),[3],-0.49
same,whole-cell filipin (z-score),[4],0.105
same,filipin (z-score),[5],-0.443
same,filipin (z-score),[6],-0.426
CC(N/C(=N\C#N)Nc1ccncc1)C(C)(C)C (stereo not drawn) [Pinacidil],LBPA endosome anti-LBPA integrated intensity (z-score),[1],-0.477
same,LBPA endosome anti-LBPA integrated intensity (z-score),[2],-0.897
same,whole-cell filipin (z-score),[3],-0.717
same,whole-cell filipin (z-score),[4],-0.503
same,filipin (z-score),[5],-0.45
same,filipin (z-score),[6],-0.559
